Data from the supplement of paper PMC10338343.
± gives the standard deviation.

How the values were obtained:
[1] = test system: MILI (PIWIL2) piRISC loaded with L1MC piRNA (26 nt); assay: pre-steady-state target cleavage rate (min^-1); guide: L1MC piRNA 5'p-UAACUAAAUACUAUGCAAGCUGUAGG; higher = faster piRNA-guided slicing of the target; details: auxiliary factor: 500 nM mouse GTSF1;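 further: 1 nM active piRISC with 0.1 nM target library at 33 °C single turnover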
Summary of the method: (§1)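 A transcribed, DNA-blocked target RNA library […] was incubated at 33 °C for 0–8 or 0–960 min with 1 nM active affinity-purified piRISC carrying one synthetic guide, in HEPES–potassium acetate buffer with or without 500 nM GTSF1 partner protein. Uncleaved targets were then sequenced and normalised to depth and to weakly complementary targets. Data from three trials were pooled, with k3 capped at 0.0001 min^-1, and a burst-and-steady-state fit yielded the pre-steady-state cleavage rate.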

[2] = test system: EfPiwi piRISC loaded with L1MC piRNA (26 nt); assay: pre-steady-state target cleavage rate (min^-1); auxiliary factor: 500 nM Ephydatia muelleri Gtsf1; guide: L1MC piRNA 5'p-UAACUAAAUACUAUGCAAGCUGUAGG; MIWI and MILI are mouse PIWI proteins and EfPiwi is from a freshwater sponge; tags in brackets are library labels; higher = faster piRNA-guided slicing of the target
Summary of the method: as §1

Sequence | pre-steady-state target cleavage rate [1] | pre-steady-state target cleavage rate [2]
UCCUGCUAGAGCUUGCAUAGAAUUUAGUUA | 0.0404 ± 0.0063 | 0.0043 ± 0.0014
UCCUGGAUCAGCUUGCAUAGUUUUUAGUAA | 0.0337 ± 0.0089 | 0.00477 ± 0.0025
UCCUCCUAGAGCUUGCAUAGAAUUUAGUUA | 0.0513 ± 0.0099 | 0.00468 ± 0.0013
UCCUGGUACAGCAUGCAUAGUAUUUAGAAA | 0.0581 ± 0.015 | 0.00215 ± 0.002
UCCUCCUACAGCUUGCAUAUUAUUUAGUUA | 0.0824 ± 0.011 | 0.0783 ± 0.025
UCCUGCUAGAGCUUGCAUACUAUUUAGUUA | 0.0842 ± 0.018 | 0.00515 ± 0.0018
UCCUGGAACAGCUAGCAUAGUAUUUAGAUA | 0.118 ± 0.02 | 0.0041 ± 0.0023
UCCUGGUACUGCUUGCAUAGUAUAUAGUUA | 0.168 ± 0.044 | 0.01 ± 0.0048
UCCUCCUACAGCUUGCAUAGUUAAUAGAAA | 0.00946 ± 0.0043 | 0.00366 ± 0.0031
UCCUGCUACAGCUUGCAUAGUAAUUAGAAA | 0.0259 ± 0.0091 | 0.00362 ± 0.0016
UCCUCCUACAGCAUGCAUAGAAUUUAGUUA | 0.176 ± 0.044 | 0.00245 ± 0.0015
UCCUGGAUCAGCUUGCAUAGUAUAUAGAUA | 0.0407 ± 0.013 | 0.00301 ± 0.0023
UCCUGGAUCAGCUUGCAUAGUUUUUAGAUA | 0.0159 ± 0.0066 | 0.00428 ± 0.0026
UCCUGGAACACCUUGCAUAGUAUUUAGAUA | 0.183 ± 0.043 | 0.0026 ± 0.0026
UCCUGCUACAGCUUGCAUAGUAUUUUCAAA | 0.137 ± 0.041 | 0.00277 ± 0.0021
UCCUGGAACAGCUUGCAUAUUAUUUAGUUA | 0.0696 ± 0.008 | 0.0169 ± 0.0055
UCCUGGAACAGCUUGCUUAGUAUUAAGUUA | 0.179 ± 0.026 | 0.00237 ± 0.002
UCCUGCUACAGCUUGCAUACUAUUUUGUUA | 0.0252 ± 0.0096 | 0.00432 ± 0.0019
UCCUGGAACAGCUUGCAUAGUAUUUAGAUA | 0.137 ± 0.025 | 0.00437 ± 0.0016
UCCUGCUACAGCUUGCAUAGAAUUUUGUUA | 0.06 ± 0.013 | 0.00457 ± 0.0019

Sequence | pre-steady-state target cleavage rate [1] | pre-steady-state target cleavage rate [2]
UCCUGGAACAGCUUGCAUAGUAUUUUCAUA | 0.0434 ± 0.013 | 0.00388 ± 0.002
UCCUCCUACAGCUUGGAUACUAUUUAGUUA | 0.0539 ± 0.0095 | 0.0118 ± 0.0031
UCCUGCUACAGGUUGCAUAGAAUUUAGUUA | 0.0387 ± 0.0083 | 0.00649 ± 0.0018
UCCUGGAUGUGCUUGCAUAGUAUUUGAGUUA | 0.123 ± 0.024 | 0.0118 ± 0.0069
UCCUCCAACAGCUUGCAUAGUAUUUAGAAA | 0.147 ± 0.023 | 0.00461 ± 0.0019
UCCUGGAUCAGCUUGCAUAGUAUUUUCAUA | 0.0451 ± 0.011 | 0.00263 ± 0.0022
UCCUGGAUCAGCUUGCAAAGUAUUUACAAA | 0.0432 ± 0.012 | 0.00563 ± 0.0037
UCCUCCUACAGCUUGGAUAGUAUUUACAAA | 0.021 ± 0.0081 | 0.00267 ± 0.0022
UCCUGCUACAGCUUGCAAUAGUAUUUAGUUA | 0.0355 ± 0.0093 | 0.006 ± 0.0018
UCCUCCAACAGCUUGCAUAGUAUUUACAAA | 0.113 ± 0.022 | 0.00355 ± 0.0024
UCCUGCUACAGCUUGCAUAGUUUAUAGUUA | 0.0528 ± 0.017 | 0.00312 ± 0.0027
UCCUGGAUCAGCUUGCAUAGUAUUAAGAAA | 0.0751 ± 0.02 | 0.00459 ± 0.0022
UCCUCGUACAGCUUGCAUAGUAUUUAGAAA | 0.131 ± 0.024 | 0.00711 ± 0.0033
UCCUGGAAGUCCUUGCAUAGUAUUUAGUAA | 0.122 ± 0.021 | 0.00346 ± 0.0028
UCCUGGAUGACGAUGCAUAGUAUUUAGUUA | 0.0949 ± 0.013 | 0.00546 ± 0.0027
UCCUGCUACAGCUUGCAUAGUAUUUUCAUA | 0.151 ± 0.044 | 0.00529 ± 0.0027
UCCUGCUACAGCUUGCAUACUAUUUAGAAA | 0.0482 ± 0.015 | 0.00298 ± 0.0021
UCCUGGAACAGCUUGCAUAGAAUUUUGUUA | 0.0296 ± 0.01 | 0.00229 ± 0.0021
UCCUCCUACAGCUUGCAUAGUAUAUAGAUA | 0.0715 ± 0.018 | 0.0051 ± 0.0025
UCCUGGAACAGCUUGCAUACUAAUUAGUUA | 0.0355 ± 0.0087 | 0.00305 ± 0.0029

Sequence | pre-steady-state target cleavage rate [1] | pre-steady-state target cleavage rate [2]
UCCUGGAACAGCUUGCAUAGAAUUUAGAUA | 0.0527 ± 0.018 | 0.00187 ± 0.0015
UCCUCCUUGAGCUUGCAUAGUAUUUAGAAA | 0.145 ± 0.025 | 0.00549 ± 0.0018
UCCUCCUUCAGCUUGCAUAGUAUUUACAAA | 0.13 ± 0.029 | 0.00379 ± 0.0027
UCCUCCUACAGCUUGCAUACGUAUUUAGUUA | 0.00561 ± 0.0046 | 0.0035 ± 0.0025
UCCUGGAUGAGCUUGCAUAGUAUUUAGAAA | 0.119 ± 0.03 | 0.00648 ± 0.0025
UCCUGCUACAGCUUGCAUAGAUUUUACAAA | 0.00852 ± 0.0044 | 0.00292 ± 0.0018
UCCUGGAUCAGCUUGCUAUAGUAUUUAGUUA | 0.0101 ± 0.0052 | 0.00528 ± 0.0019
UCCUGGUACAGCUUGCAUAGUAUUUAGCUUA | 0.204 ± 0.041 | 0.00493 ± 0.0023
UCCUGCUUGUGCUUGCAUAGUAUUUAGAAA | 0.0115 ± 0.0056 | 0.00373 ± 0.0022
UCCUGGAACACCUUGCAUAGUAUAUAGUUA | 0.189 ± 0.033 | 0.0051 ± 0.0035
UCCUGGAUCAGCUUGCAUAGGAUUUAGUUA | 0.0049 ± 0.0037 | 0.0025 ± 0.0024
UCCUGGAACUGCUUGCAUACUAUUUAGUUA | 0.076 ± 0.01 | 0.0046 ± 0.0019
UCCUCCUACAGCUUGCUUAGUAUUUAGAUA | 0.15 ± 0.018 | 0.00689 ± 0.0038
UCCUGGAUGAGCUUGCAUAGUAAUUAGUAA | 0.219 ± 0.042 | 0.00197 ± 0.0019
UCCUCCUACAGCUUGCAUAGUAUAAUGUAA | 0.046 ± 0.014 | 0.00413 ± 0.0027
UCCUGCUACAGCUUGCAUAGUAUUAACUUA | 0.0306 ± 0.0076 | 0.00397 ± 0.0027
UCCUGGUAGAGCUUGCAUAGUAUUUAGAAA | 0.128 ± 0.028 | 0.00392 ± 0.0022
UCCUGCUACAGCUUGCAUAGUAUUAAGUAA | 0.172 ± 0.042 | 0.00315 ± 0.0016
UCCUGCUACAGCUUGCAUAGUUUUUUGUUA | 0.112 ± 0.028 | 0.00384 ± 0.0021
UCCUGGAACAGCUUGCAUUGUAUUUUGUUA | 0.102 ± 0.013 | 0.00509 ± 0.0026
